In PubChem BioAssay (EPA / NIEHS) one finds outcome and AC50 data, which are given here for seven molecules.

The source made the active and inactive calls. Rule for the calls: active = hit-call score of the fitted dose curve at least 0.9, where 1 is the maximum; inactive = score below 0.9.

The nature of assay [1]: ATG_CRE_CIS: Attagene CIS-FACTORIAL HepG2 Assay for human cAMP Responsive Element (CRE) binding protein 3 (AID 2282926). As to conditions: HepG2 CRE cis-reporter, Attagene multiplexed mRNA; actives raise or lower the signal. In outline:
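Capillary electrophoresis of 6-FAM-labelled, HpaI-digested PCR products quantified reporter transcripts. These came from HepG2 transiently transfected with cis-element reporters and exposed to test chemicals for 24 hours, with DMSO defining baseline activity.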

The target of assay [2] is CCAAT/enhancer-binding protein beta (Homo sapiens) (UniProt P17676). In words: ATG_C_EBP_CIS: Attagene CIS-FACTORIAL HepG2 Assay for human CCAAT/Enhancer Binding Protein (C/EBP) beta (AID 2282927). As to conditions: HepG2 Attagene cis-factorial transcription factor reporter; actives raise or lower the signal. In outline: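 Following a 24 h incubation with test chemical, transfected HepG2 cells yielded RNA whose reporter transcripts were quantified by RT-PCR and fluorescent capillary electrophoresis, with DMSO serving as baseline for bidirectional fitting.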

The target of assay [3] is Aryl hydrocarbon receptor (Homo sapiens) (UniProt P35869). In words: ATG_Ahr_CIS: Attagene CIS-FACTORIAL HepG2 Assay for human Aryl Hydrocarbon Receptor (Ahr) (AID 2282930). To be noted: HepG2 AhR cis-factorial reporter transcription; actives raise or lower the signal. The procedure, abridged: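 Values derive from bidirectional fitting against DMSO negative control. Underlying signal: cis-element reporter mRNA in transiently transfected HepG2, harvested 24 h post-dose and measured by RT-PCR plus capillary electrophoresis.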

Assay [4] is described as follows: ATG_AP_1_CIS: Attagene CIS-FACTORIAL HepG2 Assay for human Activator Protein 1 (AP-1) (AID 2282931). As to conditions: HepG2 Attagene cis-factorial AP-1 reporter mRNA; actives raise or lower the signal. In outline:
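Fluorescence of labelled PCR fragments separated by capillary electrophoresis gives reporter mRNA levels. HepG2 with transfected cis-regulated reporter units, 24 h exposure; DMSO serves as baseline for bidirectional curve fits.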

Assay [5] in a line: ATG_BRE_CIS: Attagene CIS-FACTORIAL HepG2 Assay for human Bone Morphogenetic Protein (BMP) Response Element (BRE) (AID 2282933). As to conditions: HepG2 BMP response element reporter, Attagene transcription factor profiling; actives raise or lower the signal. The procedure, abridged: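 Endogenous transcription factor activity at a BMP response element was monitored in transfected HepG2 cells 24 h after dosing. Fluorescent RT-PCR products were resolved by capillary electrophoresis, and activity was fitted in both directions versus DMSO.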

Assay [6] is described as follows: ATG_M_19_CIS: Attagene CIS-FACTORIAL HepG2 Assay for M19 Transcription Factor (Internal Marker) (AID 2282939). As to conditions: HepG2 Attagene CIS-FACTORIAL M19 internal marker reporter; actives raise or lower the signal. In outline:
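Background-control endpoint from a multiplexed HepG2 reporter panel. Cells carrying cis-regulated reporter constructs are treated 24 h, then reporter transcripts are amplified, fluorescently labelled and sized by capillary electrophoresis. DMSO defines baseline.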

The nature of assay [7]: ATG_M_06_CIS: Attagene CIS-FACTORIAL HepG2 Assay for M06 Transcription Factor (Internal Marker) (AID 2282950). To be noted: HepG2 Attagene CIS-FACTORIAL M06 internal marker reporter; actives raise or lower the signal. In outline:
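Steps: transfect HepG2 with multiplexed cis-element reporter constructs; dose chemical 24 h; extract RNA with DNase treatment; reverse-transcribe, PCR-amplify, 6-FAM label, HpaI digest; separate fragments by capillary electrophoresis. Activity fitted both directions versus DMSO.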

For assay [8], the target named is Hypoxia-inducible factor 1-alpha (Homo sapiens) (UniProt Q16665). In words: ATG_HIF1a_CIS: Attagene CIS-FACTORIAL HepG2 Assay for human Hypoxia Inducible Factor 1 (HIF1A) (AID 2282951). To be noted: HepG2 Attagene cis-factorial HIF1a reporter transcription; actives raise or lower the signal. In outline:
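HepG2, transient cis-reporter library, 24 h dosing. RNA → RT (oligo dT) → PCR → 6-FAM primer extension → HpaI → CE. Bidirectional curve fit vs DMSO.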

Assay [9] has as its target Hepatocyte nuclear factor 6 (Homo sapiens) (UniProt Q9UBC0). The assay can be described thus: ATG_HNF6_CIS: Attagene CIS-FACTORIAL HepG2 Assay for human Hepatocyte Nuclear Factor 6 (HNF6) (AID 2282952). To be noted: HepG2 Attagene cis-factorial HNF6 reporter transcription; actives raise or lower the signal. The procedure, abridged:
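Activity values derive from bidirectional fitting against DMSO of reporter mRNA levels, measured by capillary electrophoresis of labelled RT-PCR products from HepG2 cells exposed 24 h.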

Assay [10] concerns the target Heat shock factor protein 1 (Homo sapiens) (UniProt Q00613). The assay can be described thus: ATG_HSE_CIS: Attagene CIS-FACTORIAL HepG2 Assay for human Heat Shock Transcription Factor 1 (HSE) (AID 2282953). To be noted: HepG2 HSE cis-reporter, Attagene RNA transcription; actives raise or lower the signal. The procedure, abridged:
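Cells were transfected with cis-element-driven reporter constructs, dosed for 24 h, then total RNA was reverse-transcribed and reporter cDNA amplified, FAM-labelled and digested with HpaI. Fragments were resolved by capillary electrophoresis; gain or loss was fitted against DMSO.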

Assay [11] in a line: ATG_TA_CIS: Attagene CIS-FACTORIAL HepG2 Assay for human TA Basal Promoter (AID 2282964). To be noted: HepG2 Attagene CIS-factorial TA basal promoter reporter; actives raise or lower the signal. The procedure, abridged: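 Steps: transfect HepG2 with MRTUs; dose 24 h; isolate RNA, DNase-treat, reverse-transcribe; PCR and FAM-label reporter cDNA; digest with HpaI 2h at 37 C; run capillary electrophoresis. Activity fitted both directions against DMSO.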

Assay [12] can be described thus: ATG_VDRE_CIS: Attagene CIS-FACTORIAL HepG2 Assay for human Vitamin D Receptor Element (VDRE) (AID 2282968). As to conditions: HepG2 VDRE cis-reporter transcription, actives raise or lower the signal. In outline: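 Steps: transfect HepG2 with multiple reporter transcription units; dose chemicals 24 h; isolate RNA; RT-PCR; label with 6-FAM primer extension; HpaI digest; capillary electrophoresis. Curves fitted both directions against DMSO.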

Assay [13] has as its target X-box-binding protein 1 (Homo sapiens) (UniProt P17861). In words: ATG_Xbp1_CIS: Attagene CIS-FACTORIAL HepG2 Assay for human X-box Binding Protein 1 (XBP1) (AID 2282972). As to conditions: HepG2 XBP1 cis-element reporter, Attagene multiplex; actives raise or lower the signal. In outline: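 Changes in reporter transcript abundance, read by RT-PCR and capillary electrophoresis, reflect endogenous transcription factor activity. Transfected HepG2 cells received compound for 24 hours; DMSO defined baseline for bidirectional analysis.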

Assay [14] concerns the target Myc proto-oncogene protein (Homo sapiens) (UniProt P01106). The assay can be described thus: ATG_Myc_CIS: Attagene CIS-FACTORIAL HepG2 Assay for human Myelocytomatosis (Myc) Proto-Oncogene Transcription Factor (AID 2282990). To be noted: HepG2, Attagene cis-reporter transcription factor activity; actives raise or lower the signal. In outline: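 Multiplexed cis-reporter transcription in HepG2 cells after 24 h chemical treatment. Reporter mRNA measured by RT-PCR and capillary electrophoresis fluorescence; activity fitted bidirectionally against DMSO control.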

Assay [15] in a line: ATG_NRF2_ARE_CIS: Attagene CIS-FACTORIAL HepG2 Assay for human Nuclear Factor Erythroid 2 Related Factor 2 (NFR2) response to Antioxidant Response Elements (ARE) (AID 2282992). As to conditions: HepG2 Attagene ARE/NRF2 reporter, transcription factor activity; actives raise or lower the signal. The procedure, abridged:
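Using transiently transfected HepG2 cells exposed for 24 h, reporter mRNA levels were determined by RT-PCR with fluorescent primer extension and capillary electrophoresis, analysed for gain or loss of signal against DMSO.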

Assay [16] in a line: ATG_Oct_MLP_CIS: Attagene CIS-FACTORIAL HepG2 Assay for human Octamer-Binding Transcription Factor (Oct) (AID 2282993). As to conditions: HepG2 Attagene cis-factorial Oct reporter, mRNA; actives raise or lower the signal. In outline:
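Multiplexed cis-reporter assay in human liver HepG2 cells, 24 h incubation. Reporter RNA amplified and labelled, then resolved by capillary electrophoresis; DMSO serves as negative control and baseline.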

Assay [17] deals with Cellular tumor antigen p53 (Homo sapiens) (UniProt P04637). The assay can be described thus: ATG_p53_CIS: Attagene CIS-FACTORIAL HepG2 Assay for human p53 Transcription Factor (AID 2282994). As to conditions: HepG2 p53 cis-element reporter, Attagene mRNA; actives raise or lower the signal. The procedure, abridged: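 In HepG2 cells, reporter transcription units under cis-regulatory promoters were transiently introduced. Following 24 h treatment, RNA was processed to labelled, digested cDNA fragments read by capillary electrophoresis; fitting was bidirectional versus DMSO.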

For assay [18], the target named is Nuclear respiratory factor 1 (Homo sapiens) (UniProt Q16656). In words: ATG_NRF1_CIS: Attagene CIS-FACTORIAL HepG2 Assay for human Nuclear Respiratory Factor 1 (NRF1) Orphan Gene (AID 2282987). To be noted: HepG2 NRF1 cis-element reporter, Attagene multiplex; actives raise or lower the signal. The procedure, abridged: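 Human hepatoma HepG2 cells carrying transfected promoter-regulated reporter units were incubated with test chemicals for 24 h. Reporter transcripts were measured by RT-PCR plus capillary electrophoresis, and endpoints derived by bidirectional fitting with DMSO as baseline.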

A short description of assay [19]: ATG_E_Box_CIS: Attagene CIS-FACTORIAL HepG2 Assay for human Enhancer Box (E-box) (AID 2282936). As to conditions: HepG2 E-box cis-reporter transcription, actives raise or lower the signal. The procedure, abridged:
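Endogenous transcription factor activity was sensed in human HepG2 liver cells through transfected cis-promoter reporter units. After 24 h of dosing, total RNA was reverse-transcribed and reporter cDNA resolved by capillary electrophoresis.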

Assay [20] can be described thus: ATG_GLI_CIS: Attagene CIS-FACTORIAL HepG2 Assay for human Zinc Finger Protein GLI1 (AID 2282945). As to conditions: HepG2, Attagene cis-factorial reporter mRNA, GLI element; actives raise or lower the signal. In outline:
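HepG2 cells transiently transfected with cis-promoter multiplexed reporter units report endogenous transcription factor activity. After 24 h chemical exposure, reporter mRNA was quantified by RT-PCR, 6-FAM labelling, HpaI digestion and capillary electrophoresis, with bidirectional fitting against DMSO.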

Sequence of Cellular tumor antigen p53 (Homo sapiens) (P04637 whole entry, looked up, the tested form may be a part): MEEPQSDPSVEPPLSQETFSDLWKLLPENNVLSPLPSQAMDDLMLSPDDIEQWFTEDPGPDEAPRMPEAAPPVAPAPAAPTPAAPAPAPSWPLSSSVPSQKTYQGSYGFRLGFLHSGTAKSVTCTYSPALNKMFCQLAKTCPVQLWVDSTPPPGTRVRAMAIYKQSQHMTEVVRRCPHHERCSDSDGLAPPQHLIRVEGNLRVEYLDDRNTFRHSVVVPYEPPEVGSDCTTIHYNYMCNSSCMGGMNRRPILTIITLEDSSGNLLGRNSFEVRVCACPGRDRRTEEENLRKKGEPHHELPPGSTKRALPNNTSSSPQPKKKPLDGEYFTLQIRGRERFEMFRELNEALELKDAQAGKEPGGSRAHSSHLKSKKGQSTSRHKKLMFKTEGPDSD
Sequence of CCAAT/enhancer-binding protein beta (Homo sapiens) (P17676 whole entry, looked up): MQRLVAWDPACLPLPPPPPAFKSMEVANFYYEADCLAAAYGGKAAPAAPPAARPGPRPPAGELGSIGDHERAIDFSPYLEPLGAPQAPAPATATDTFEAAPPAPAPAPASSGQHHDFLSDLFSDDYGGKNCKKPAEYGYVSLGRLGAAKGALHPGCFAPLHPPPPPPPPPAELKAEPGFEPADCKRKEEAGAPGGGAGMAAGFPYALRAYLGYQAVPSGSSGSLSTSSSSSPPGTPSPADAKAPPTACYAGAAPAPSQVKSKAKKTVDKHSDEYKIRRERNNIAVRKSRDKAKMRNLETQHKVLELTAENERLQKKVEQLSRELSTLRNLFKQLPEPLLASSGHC
Sequence of Heat shock factor protein 1 (Homo sapiens) (Q00613 whole entry, looked up, the tested form may be a part): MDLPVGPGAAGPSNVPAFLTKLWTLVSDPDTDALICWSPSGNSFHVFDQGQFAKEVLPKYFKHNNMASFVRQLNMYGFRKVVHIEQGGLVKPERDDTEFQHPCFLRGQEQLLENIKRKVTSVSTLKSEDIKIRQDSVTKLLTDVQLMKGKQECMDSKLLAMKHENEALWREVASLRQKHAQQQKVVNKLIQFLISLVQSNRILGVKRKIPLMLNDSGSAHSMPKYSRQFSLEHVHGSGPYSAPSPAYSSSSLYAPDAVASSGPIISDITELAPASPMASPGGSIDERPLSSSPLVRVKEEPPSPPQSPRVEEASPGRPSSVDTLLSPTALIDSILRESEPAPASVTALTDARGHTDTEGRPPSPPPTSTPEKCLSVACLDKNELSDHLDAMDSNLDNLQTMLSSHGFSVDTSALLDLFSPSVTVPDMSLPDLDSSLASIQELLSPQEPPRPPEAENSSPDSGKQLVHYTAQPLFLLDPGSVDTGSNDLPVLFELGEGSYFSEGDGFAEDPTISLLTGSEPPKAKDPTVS
Sequence of Nuclear respiratory factor 1 (Homo sapiens) (Q16656 whole entry, looked up): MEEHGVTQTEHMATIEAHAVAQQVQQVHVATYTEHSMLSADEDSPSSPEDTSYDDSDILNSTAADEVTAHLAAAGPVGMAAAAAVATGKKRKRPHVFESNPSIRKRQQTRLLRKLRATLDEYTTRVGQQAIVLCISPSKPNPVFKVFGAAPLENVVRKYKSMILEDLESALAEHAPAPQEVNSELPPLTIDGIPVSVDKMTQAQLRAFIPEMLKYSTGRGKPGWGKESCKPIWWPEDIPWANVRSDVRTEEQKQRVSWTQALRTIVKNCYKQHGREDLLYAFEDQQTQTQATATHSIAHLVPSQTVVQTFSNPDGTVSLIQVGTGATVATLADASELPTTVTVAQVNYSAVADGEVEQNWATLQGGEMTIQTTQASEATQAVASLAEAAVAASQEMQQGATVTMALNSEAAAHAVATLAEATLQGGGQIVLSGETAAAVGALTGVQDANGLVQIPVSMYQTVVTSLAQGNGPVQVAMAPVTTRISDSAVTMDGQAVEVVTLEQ
Sequence of Hypoxia-inducible factor 1-alpha (Homo sapiens) (Q16665 whole entry, looked up): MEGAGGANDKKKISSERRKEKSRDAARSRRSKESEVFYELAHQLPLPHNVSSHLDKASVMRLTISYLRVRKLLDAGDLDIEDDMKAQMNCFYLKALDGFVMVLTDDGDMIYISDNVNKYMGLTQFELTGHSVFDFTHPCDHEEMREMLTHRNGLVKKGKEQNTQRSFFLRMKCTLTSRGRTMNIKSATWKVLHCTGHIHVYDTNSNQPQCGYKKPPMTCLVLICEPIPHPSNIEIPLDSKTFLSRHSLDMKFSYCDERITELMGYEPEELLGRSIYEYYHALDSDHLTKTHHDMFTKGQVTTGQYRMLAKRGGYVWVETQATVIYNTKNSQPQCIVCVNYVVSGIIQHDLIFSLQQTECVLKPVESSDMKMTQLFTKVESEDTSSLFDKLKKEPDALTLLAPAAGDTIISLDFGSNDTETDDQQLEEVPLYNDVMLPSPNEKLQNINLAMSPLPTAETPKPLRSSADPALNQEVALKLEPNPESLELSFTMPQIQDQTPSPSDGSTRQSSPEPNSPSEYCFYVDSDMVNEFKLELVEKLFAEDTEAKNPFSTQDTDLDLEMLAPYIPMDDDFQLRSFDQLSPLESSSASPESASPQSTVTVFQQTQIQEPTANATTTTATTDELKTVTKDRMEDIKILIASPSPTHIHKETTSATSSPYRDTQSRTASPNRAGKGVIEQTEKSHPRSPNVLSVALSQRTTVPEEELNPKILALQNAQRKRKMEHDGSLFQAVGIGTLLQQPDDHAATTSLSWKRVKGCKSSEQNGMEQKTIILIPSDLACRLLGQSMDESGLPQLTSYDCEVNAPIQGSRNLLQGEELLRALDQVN
Sequence of X-box-binding protein 1 (Homo sapiens) (P17861 whole entry, looked up): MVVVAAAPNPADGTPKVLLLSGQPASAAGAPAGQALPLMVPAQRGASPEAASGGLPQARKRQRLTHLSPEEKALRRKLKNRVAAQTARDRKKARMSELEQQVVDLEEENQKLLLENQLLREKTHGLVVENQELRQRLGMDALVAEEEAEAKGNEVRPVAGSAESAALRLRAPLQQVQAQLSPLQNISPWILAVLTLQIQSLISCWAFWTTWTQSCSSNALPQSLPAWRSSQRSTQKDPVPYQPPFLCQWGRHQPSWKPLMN
Sequence of Myc proto-oncogene protein (Homo sapiens) (P01106 whole entry, looked up): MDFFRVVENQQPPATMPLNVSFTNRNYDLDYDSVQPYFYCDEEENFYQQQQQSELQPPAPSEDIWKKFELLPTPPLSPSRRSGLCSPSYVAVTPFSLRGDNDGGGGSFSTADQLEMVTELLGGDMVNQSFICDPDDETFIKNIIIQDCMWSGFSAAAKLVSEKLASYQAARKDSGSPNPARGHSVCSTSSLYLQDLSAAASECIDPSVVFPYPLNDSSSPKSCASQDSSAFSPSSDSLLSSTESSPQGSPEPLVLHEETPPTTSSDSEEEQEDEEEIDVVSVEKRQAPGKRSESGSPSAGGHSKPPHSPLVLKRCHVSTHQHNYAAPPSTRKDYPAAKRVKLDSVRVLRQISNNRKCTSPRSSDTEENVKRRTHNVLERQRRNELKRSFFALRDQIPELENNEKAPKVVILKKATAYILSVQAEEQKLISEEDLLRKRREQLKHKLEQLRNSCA
Sequence of Aryl hydrocarbon receptor (Homo sapiens) (P35869 whole entry, looked up): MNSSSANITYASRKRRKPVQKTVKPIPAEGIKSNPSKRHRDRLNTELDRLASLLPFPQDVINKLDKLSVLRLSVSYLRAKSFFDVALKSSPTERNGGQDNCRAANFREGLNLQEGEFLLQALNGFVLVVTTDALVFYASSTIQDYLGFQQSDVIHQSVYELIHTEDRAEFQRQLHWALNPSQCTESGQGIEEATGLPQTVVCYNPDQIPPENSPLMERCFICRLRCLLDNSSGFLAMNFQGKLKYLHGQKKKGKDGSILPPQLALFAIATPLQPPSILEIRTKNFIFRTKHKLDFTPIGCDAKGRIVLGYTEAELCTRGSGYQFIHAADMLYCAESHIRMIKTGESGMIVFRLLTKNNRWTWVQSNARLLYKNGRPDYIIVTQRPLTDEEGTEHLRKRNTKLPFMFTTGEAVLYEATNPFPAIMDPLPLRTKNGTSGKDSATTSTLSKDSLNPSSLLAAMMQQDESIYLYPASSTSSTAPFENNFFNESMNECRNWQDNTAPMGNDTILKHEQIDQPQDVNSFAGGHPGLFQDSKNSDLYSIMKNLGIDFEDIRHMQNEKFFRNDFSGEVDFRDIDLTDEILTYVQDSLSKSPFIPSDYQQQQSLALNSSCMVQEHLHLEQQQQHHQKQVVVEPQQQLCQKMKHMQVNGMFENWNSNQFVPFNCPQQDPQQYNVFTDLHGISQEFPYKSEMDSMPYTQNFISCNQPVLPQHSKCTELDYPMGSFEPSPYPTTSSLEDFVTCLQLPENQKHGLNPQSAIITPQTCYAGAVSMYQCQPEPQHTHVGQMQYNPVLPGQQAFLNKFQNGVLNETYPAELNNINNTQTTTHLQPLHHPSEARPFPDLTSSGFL
Sequence of Hepatocyte nuclear factor 6 (Homo sapiens) (Q9UBC0 whole entry, looked up): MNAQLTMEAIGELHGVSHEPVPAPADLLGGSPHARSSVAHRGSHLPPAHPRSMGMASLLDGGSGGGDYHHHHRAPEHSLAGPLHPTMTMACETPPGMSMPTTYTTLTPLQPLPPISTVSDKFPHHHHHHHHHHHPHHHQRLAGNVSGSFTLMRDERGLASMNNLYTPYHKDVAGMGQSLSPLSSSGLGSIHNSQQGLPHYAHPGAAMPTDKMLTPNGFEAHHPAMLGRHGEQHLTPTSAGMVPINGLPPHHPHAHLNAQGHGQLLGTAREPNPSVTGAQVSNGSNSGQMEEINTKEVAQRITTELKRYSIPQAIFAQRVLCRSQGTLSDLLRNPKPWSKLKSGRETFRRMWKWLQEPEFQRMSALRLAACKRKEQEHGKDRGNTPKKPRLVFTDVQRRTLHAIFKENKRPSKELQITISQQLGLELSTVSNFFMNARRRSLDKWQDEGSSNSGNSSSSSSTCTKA

In the case of `c1ccc(P(c2ccccc2)c2ccccc2)cc1`, the molecule was called inactive in [1], in assay [2], in assay [3], in assay [4], in assay [5] and in [6]. The molecule was classed as inactive in assay [7], in [8], in [9], in [10], in assay [11] and in [12]. For the same molecule, the outcome in assay [13], in [14], in assay [16] and in [17] was inactive. Besides, the AC50 – broadly, the concentration giving half of the maximal activity seen – in assay [15] was 21.5 µM (active).
On to `CCCCCCCCCCCCCCCC[N+](C)(C)C`, for which the AC50 was 48.9 µM (active) in assay [1]; 24.1 µM (active) in assay [2]; 35.5 µM (active) in assay [3]; 100 µM (active) in assay [4]; 100 µM (active) in [9]; 9.16 µM (active) in assay [12]. Also, the AC50 in [18] is 26 µM (active); in assay [16], 26.8 µM (active). The molecule was classed as inactive in assay [5], in assay [6], in assay [8], in [10], in assay [13] and in [14]. The result in assay [15] was inactive.
Regarding `O=C(O)CCl`, the molecule was classed as inactive in assay [1], in assay [2], in assay [4], in [5], in [19] and in [6]. In addition, the result in assay [20], in [7], in assay [8], in [9], in assay [10] and in [11] was inactive. Besides, the call in assay [12], in assay [13], in [14], in [15] and in [16] was inactive.
With `O=C(O)C(Br)Br`, the molecule was called inactive in assay [1], in assay [2], in [4], in assay [5], in assay [19] and in assay [20]. Moreover, the call in assay [7], in assay [8], in [9], in assay [10], in assay [12] and in assay [13] was inactive. The molecule was classed as inactive in assay [18], in assay [14], in [16] and in assay [17]. Further, the AC50 in assay [15] is 1.86 µM (active).
Take `N#CCCCl`: the call in assay [1], in [2], in assay [4], in assay [5], in [6] and in [8] was inactive. Also, the molecule was classed as inactive in [9], in [10], in assay [11], in assay [12], in assay [13] and in assay [18]. Moreover, the molecule was called inactive in assay [14], in [15], in [16] and in [17].
Turning to `CC1OC(C)OC(C)O1` (stereo not given), the call in [1], in assay [2], in [3], in assay [4], in [19] and in assay [6] was inactive. Moreover, the call in assay [20], in assay [7], in assay [8], in [9], in assay [10] and in assay [13] was inactive. In addition, the molecule was called inactive in assay [18], in [14], in assay [15], in [16] and in [17].
In the case of `CC(Cc1ccc(C(C)(C)C)cc1)CN1C[C@@H](C)O[C@@H](C)C1` (stereo not given in full), the result in assay [1], in [2], in [6], in assay [7], in [8] and in [9] was inactive. Moreover, the molecule was called inactive in [10], in assay [11], in assay [13], in assay [14], in [16] and in assay [17]. The AC50 in assay [3] is 33.4 µM (active); in assay [4], 40.6 µM (active); in assay [5], 50.3 µM (active); in [15] it was 35.9 µM (active).
